Results filed as inconclusive are left out. Active and inactive are the calls of the source.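 How the source made its calls, unless noted: active means percent response above a set limit, the screen-wide mean plus 3 SD (cut at about 130% in these data); inactive means the rest.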
Columns and labels:
[1] = yeast TOR pathway RPL19A-GFP modulators, primary screen, cell-based, S. cerevisiae, multiplex flow cytometry (AID 1862; in the data active means percent of DMSO control GFP below about 86%;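 further: lower values mimic rapamycin by blocking the RPL19A rise seen in DMSO cells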); settings: S. cerevisiae RPL19A-GFP strain, flow cytometry fluorescence, 3 h; at 10 µM; stronger effect = lower value
[2] = modulators of MEP2-GFP levels in yeast, primary screen, S. cerevisiae, multiplex flow cytometry (AID 1867;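 active means GFP response, as percent of the DMSO control, above the screen-wide mean plus 3 SD, about 139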;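 further: median GFP channel fluorescence of barcode-gated MEP2-GFP cells measured by flow cytometry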); settings: S. cerevisiae MEP2-GFP strain, 3 h, at 10 µM, stronger effect = higher value, 100% means same as DMSO wells
[3] = modulators of CIT2-GFP expression in yeast, primary screen, S. cerevisiae, GFP fusion, multiplex flow cytometry (AID 1870); settings: 3 h, at 10 µM, stronger effect = higher value;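 further: barcoded CIT2-GFP strain pooled with four other GFP strains with rapamycin as positive control; median GFP fluorescence per well over plate mean of DMSO wells so 100% = DMSO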
[4] = modulators of LAP4-GFP expression in yeast, primary screen, S. cerevisiae, multiplex flow cytometry (AID 1873;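 active means GFP signal, as percent of the solvent control, above the screen mean plus 3 SD, about 149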); settings: 3 h, at 10 µM, stronger effect = higher value
[5] = inhibitors of CD8+ T cell-vesicle binding, pilot screen, LFA-1/ICAM-1 modulator project, MLPCN validation set, flow cytometry (AID 2523;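 active means response below a set limit, under 55% cells CD8-positive and vesicle-bound, and CD8 cells' 90th-percentile brightness under 279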;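 on vesicle binding response: mean PE anti-B7-1 fluorescence of CD8+ cells relative to row control; 100% = QL9-loaded vesicles with DMSO vehicle in the same plate row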); settings: 2C mouse CD8+ T cells, at 7 µM, stronger effect = lower value; double positive events: measured here: CD8+/vesicle+ event percentage
[6] = molecular target: Integrin beta-1 (Homo sapiens) + Integrin alpha-4 (Homo sapiens) (UniProt P13612+P05556); test: inhibition of HUTS-21 binding to VLA-4, pilot screen, VLA-4 allosteric modulator project, U937 cells, HUTS-21 mAb, flow cytometry, validation set (AID 2674;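 active means inhibition above 50%, about 3 SD of the validation set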;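 further: antibody binding induced by the VLA-4 ligand LDV present at three times its Kd; 0% = LDV ligand with antibody and no compound and 100% = antibody without LDV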); settings: HUTS-21 LIBS mAb binding, at 6.7 µM, stronger effect = higher value, binding induced by LDV ligand
[7] = superoxide lowering in aged yeast cells, pilot screen, validation compound set (AID 2706;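 active means superoxide response below 65% of plate, a cut near 3 SD across the whole screen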;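 further: yeast exposed to compound for one week at 30 degrees C before staining; 100% = mean of all compound wells on the same plate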); settings: S. cerevisiae aging, superoxide DHE fluorescence; at 10 µM, stronger effect = lower value
[8] = molecular target: Beta-adrenergic receptor kinase 1 (Homo sapiens) (UniProt P25098); test: GRK2 binders displacing RNA aptamer, biochemical, validation, human GRK2, bead flow cytometry (AID 488806;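 active means aptamer binding inhibition above 30%, about 3 SD of noise from non-fluorescent compounds; inactive means inhibition at or below 30%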); settings: bead-bound GRK2, FAM-aptamer displacement, at 10 µM, stronger effect = higher value
[9] = molecular target: Beta-2 adrenergic receptor (Homo sapiens) (UniProt P07550); test: beta2AR agonists driving receptor internalization, pilot screen, cell-based, FAP fluorogen, flow cytometry, validation set (AID 504459;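 active means percent response above 42, roughly 3 SD of non-fluorescent test compounds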;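 further: agonist-driven loss of surface beta2AR via internalization measured by FAP dye flow cytometry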); settings: Am2.2-beta2AR cells, FAP surface receptor flow cytometry; at 10 µM; stronger effect = higher value
[10] = molecular target: AP-2 complex subunit beta (Homo sapiens) (UniProt P63010); test: inhibitors of arrestin peptide binding to AP2, pilot screen, biochemical, validation set, GST-AP2 beads, flow cytometry (AID 504541;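 active means inhibition above 54%, about 3 SD of non-fluorescent compounds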;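 further: AP2 carries R879A mutation and is captured from E. coli lysate; bead-bound FITC arrestin peptide fluorescence measuring arrestin peptide binding to AP2; 0% = DMSO wells and 100% = excess unlabeled arrestin peptide control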); settings: FITC arrestin peptide, at 10 µM, stronger effect = higher value, AP2 beta2 appendage fragment, R879A mutant
[11] = yeast V-ATPase proton transport modulators, S. cerevisiae, pHLuorin, HTS validation (AID 504600; in the data active means response above about 15%;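 further: plate controls were DMSO for no effect and reference compound for full effect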); settings: S. cerevisiae pHLuorin cytosolic pH, at 10 µM, stronger effect = higher value
[12] = system: anti-desmoglein-3 scFv antibody binding to human DSG3; test: inhibitors of anti-DSG3 scFv binding to DSG3, pilot screen, biochemical, validation compound set, bead-based, flow cytometry (AID 588368;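 active means binding below the plate cutoff, the plate median minus 3 SD, with a reading above zero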;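 further: signal is the median channel fluorescence of bead-bound GFP antibody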); settings: Protein G beads, DSG3-Fc, scFv-GFP binding, at 10 µM, stronger effect = lower value
[13] = inhibitors of fungal efflux pumps CDR1, CDR2, MDR1, pilot screen, validation compound set, multiplex, phenotypic (AID 588506;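 active means efflux inhibition above 0.42, the validation set average plus 4 SD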;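 further: Nile Red retained in cells so higher fluorescence means more efflux inhibition; 0 = negative control wells and 1 = enniatin B 25 µM full block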); settings: S. cerevisiae pump-expressing triplex, Nile Red efflux flow cytometry; at 10 µM; stronger effect = higher value; the pumps come from Candida albicans
[14] = molecular target: ATP-binding cassette sub-family B member 6 (Homo sapiens) (UniProt Q9NP58); test: ABCB6 transporter inhibitors, pilot screen, K562-ABCB6 cells, flow cytometry, validation set (AID 588550;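 active means inhibition above the screen-wide mean plus 3 SD, about 51%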;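 further: 0% = DMSO wells and 100% = benzethonium chloride 70 µM positive control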); settings: K562-ABCB6 porphyrin accumulation, 1 h, at 10 µM, stronger effect = higher value
[15] = promoters of myeloid differentiation in arrested cells, primary screen, cell-based, GFP/MAC1 double positive, flow cytometry, validation set (AID 588685;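 active means differentiation response of at least 50%, scaled between solvent and reference control, from cells with both markers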;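 further: compound exposure lasts four days before antibody staining and flow analysis; 0% = DMSO wells and 100% = 5 µM fulvestrant positive control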); settings: ER-HoxA9 marrow cells, stronger effect = higher value, normalized: vehicle 0, fulvestrant 100
[16] = RPL19A-GFP modulators, yeast TOR pathway, confirmation, cell-based, S. cerevisiae, flow cytometry, cherry picks, mother/daughter gates (AID 2270;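 active means GFP response below 50% of the DMSO control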); settings: S. cerevisiae RPL19A-GFP strain, 3 h, at 10 µM, stronger effect = lower value, 100 = same GFP as DMSO wells
[17] = LAP4-GFP expression modulators in yeast, confirmation, cell-based, cherry picks, flow cytometry, mother/daughter gates (AID 2271;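 active means GFP response above 150% of the DMSO control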;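 further: ratio of sample to DMSO plate mean so 100% equals DMSO level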); settings: S. cerevisiae LAP4-GFP strain, 3 h, at 10 µM, stronger effect = higher value, 100 means same as DMSO control
[18] = modulators of MEP2-GFP levels in yeast, confirmation, S. cerevisiae, flow cytometry GFP, cherry picks (AID 2272;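 active means GFP response above 150% of the DMSO control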;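 further: ratio of well signal to plate DMSO mean so 100% equals DMSO level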); settings: S. cerevisiae MEP2-GFP strain, 3 h, at 10 µM, stronger effect = higher value
[19] = AGP1-GFP expression modulators, hit retest, confirmation, cell-based, flow cytometry, S. cerevisiae, cherry picks (AID 2273;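 active means GFP response above 150% of the DMSO level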;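 further: median GFP channel fluorescence over the whole cell population gate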); settings: S. cerevisiae AGP1-GFP strain, 3 h, at 10 µM
[20] = modulators of CIT2-GFP expression in yeast, confirmation, S. cerevisiae, GFP fusion, cherry picks, mother/daughter gates (AID 2274;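 active means GFP response above 150% of the DMSO level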); settings: S. cerevisiae CIT2-GFP strain, flow cytometry, 3 h, at 10 µM, stronger effect = higher value
[21] = measured here: daughter cell gate
[22] = measured here: mother cell gate
[23] = measured here: daughter cell gate response
[24] = measured here: mother cell gate response

Sequence of Beta-adrenergic receptor kinase 1 (Homo sapiens) (P25098 whole entry, looked up): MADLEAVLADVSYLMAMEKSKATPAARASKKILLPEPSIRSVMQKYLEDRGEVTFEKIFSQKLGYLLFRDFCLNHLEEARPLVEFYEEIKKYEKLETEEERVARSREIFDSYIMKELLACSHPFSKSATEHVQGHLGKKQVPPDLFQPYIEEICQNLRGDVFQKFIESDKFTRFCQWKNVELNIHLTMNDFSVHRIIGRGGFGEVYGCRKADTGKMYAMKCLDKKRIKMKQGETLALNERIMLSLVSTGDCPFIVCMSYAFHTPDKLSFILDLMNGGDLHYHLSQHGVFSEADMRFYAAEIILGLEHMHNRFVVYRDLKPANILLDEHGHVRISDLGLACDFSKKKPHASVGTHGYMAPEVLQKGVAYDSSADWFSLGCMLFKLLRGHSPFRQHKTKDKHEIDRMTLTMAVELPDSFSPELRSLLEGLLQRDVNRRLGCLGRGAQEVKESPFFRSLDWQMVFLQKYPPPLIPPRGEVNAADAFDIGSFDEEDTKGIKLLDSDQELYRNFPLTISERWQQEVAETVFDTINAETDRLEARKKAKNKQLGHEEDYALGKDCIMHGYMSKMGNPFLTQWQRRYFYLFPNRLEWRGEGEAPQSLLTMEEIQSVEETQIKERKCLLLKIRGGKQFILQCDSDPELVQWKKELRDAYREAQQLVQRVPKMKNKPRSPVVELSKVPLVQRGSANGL
Sequence of Integrin beta-1 (Homo sapiens) + Integrin alpha-4 (Homo sapiens) (P05556 whole entry, looked up): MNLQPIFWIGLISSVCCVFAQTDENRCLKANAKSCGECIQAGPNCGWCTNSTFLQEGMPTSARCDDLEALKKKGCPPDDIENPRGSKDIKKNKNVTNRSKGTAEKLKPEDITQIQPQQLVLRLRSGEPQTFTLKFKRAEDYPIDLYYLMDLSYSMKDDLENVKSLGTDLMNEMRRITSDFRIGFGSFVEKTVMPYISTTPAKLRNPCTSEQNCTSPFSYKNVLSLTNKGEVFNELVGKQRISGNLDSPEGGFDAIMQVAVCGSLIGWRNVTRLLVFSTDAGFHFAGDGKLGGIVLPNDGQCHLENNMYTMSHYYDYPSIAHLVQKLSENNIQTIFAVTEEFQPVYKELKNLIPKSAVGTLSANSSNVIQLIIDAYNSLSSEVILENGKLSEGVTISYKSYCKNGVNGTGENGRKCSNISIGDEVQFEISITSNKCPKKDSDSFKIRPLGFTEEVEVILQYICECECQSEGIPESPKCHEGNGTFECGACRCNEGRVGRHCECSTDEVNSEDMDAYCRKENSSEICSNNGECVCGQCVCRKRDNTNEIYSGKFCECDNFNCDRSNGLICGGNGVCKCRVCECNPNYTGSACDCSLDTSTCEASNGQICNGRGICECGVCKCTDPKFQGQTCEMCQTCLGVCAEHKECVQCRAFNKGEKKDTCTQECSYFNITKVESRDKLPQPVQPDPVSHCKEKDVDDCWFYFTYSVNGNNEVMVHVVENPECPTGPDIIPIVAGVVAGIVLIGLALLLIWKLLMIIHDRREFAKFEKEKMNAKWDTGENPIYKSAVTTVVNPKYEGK
Sequence of Integrin beta-1 (Homo sapiens) + Integrin alpha-4 (Homo sapiens) (P13612 whole entry, looked up): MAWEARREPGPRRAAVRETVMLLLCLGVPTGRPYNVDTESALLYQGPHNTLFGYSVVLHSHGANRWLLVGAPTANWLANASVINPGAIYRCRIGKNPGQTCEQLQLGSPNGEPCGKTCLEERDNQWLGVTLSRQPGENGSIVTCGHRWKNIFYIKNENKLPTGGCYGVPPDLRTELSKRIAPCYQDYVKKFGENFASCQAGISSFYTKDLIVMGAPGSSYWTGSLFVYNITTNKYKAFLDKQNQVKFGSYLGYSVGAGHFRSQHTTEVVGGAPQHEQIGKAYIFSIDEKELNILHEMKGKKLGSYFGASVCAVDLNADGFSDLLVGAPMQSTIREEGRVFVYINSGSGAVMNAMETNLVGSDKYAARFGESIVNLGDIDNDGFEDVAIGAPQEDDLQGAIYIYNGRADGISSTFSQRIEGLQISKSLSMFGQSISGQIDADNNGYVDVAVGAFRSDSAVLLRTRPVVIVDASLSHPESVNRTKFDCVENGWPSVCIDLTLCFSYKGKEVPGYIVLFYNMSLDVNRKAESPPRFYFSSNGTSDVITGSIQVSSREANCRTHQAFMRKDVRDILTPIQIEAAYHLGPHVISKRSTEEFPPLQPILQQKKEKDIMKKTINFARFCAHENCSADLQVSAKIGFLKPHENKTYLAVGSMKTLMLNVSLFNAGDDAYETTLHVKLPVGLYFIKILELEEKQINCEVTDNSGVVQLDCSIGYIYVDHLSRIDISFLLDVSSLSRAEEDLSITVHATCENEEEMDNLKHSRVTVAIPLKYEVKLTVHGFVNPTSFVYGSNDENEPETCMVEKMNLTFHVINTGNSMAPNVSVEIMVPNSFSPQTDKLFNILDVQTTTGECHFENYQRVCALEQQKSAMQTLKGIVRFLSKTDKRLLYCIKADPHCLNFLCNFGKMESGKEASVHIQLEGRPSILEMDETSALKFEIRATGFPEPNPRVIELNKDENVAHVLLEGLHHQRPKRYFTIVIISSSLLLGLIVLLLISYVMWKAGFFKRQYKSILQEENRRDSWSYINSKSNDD
Sequence of Beta-2 adrenergic receptor (Homo sapiens) (P07550 whole entry, looked up): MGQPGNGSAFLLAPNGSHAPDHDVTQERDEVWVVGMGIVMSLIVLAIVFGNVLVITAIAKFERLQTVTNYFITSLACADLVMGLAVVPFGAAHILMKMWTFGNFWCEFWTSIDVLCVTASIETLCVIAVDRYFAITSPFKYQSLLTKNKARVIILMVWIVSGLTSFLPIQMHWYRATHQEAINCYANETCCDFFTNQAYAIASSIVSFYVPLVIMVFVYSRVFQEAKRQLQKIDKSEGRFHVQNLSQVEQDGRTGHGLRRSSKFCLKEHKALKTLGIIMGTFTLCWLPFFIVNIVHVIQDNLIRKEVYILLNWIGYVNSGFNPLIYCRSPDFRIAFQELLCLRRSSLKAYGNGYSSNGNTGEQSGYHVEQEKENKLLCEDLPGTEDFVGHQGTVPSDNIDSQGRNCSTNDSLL
Sequence of AP-2 complex subunit beta (Homo sapiens) (P63010 whole entry, looked up, the tested form may be a part, one chain of several): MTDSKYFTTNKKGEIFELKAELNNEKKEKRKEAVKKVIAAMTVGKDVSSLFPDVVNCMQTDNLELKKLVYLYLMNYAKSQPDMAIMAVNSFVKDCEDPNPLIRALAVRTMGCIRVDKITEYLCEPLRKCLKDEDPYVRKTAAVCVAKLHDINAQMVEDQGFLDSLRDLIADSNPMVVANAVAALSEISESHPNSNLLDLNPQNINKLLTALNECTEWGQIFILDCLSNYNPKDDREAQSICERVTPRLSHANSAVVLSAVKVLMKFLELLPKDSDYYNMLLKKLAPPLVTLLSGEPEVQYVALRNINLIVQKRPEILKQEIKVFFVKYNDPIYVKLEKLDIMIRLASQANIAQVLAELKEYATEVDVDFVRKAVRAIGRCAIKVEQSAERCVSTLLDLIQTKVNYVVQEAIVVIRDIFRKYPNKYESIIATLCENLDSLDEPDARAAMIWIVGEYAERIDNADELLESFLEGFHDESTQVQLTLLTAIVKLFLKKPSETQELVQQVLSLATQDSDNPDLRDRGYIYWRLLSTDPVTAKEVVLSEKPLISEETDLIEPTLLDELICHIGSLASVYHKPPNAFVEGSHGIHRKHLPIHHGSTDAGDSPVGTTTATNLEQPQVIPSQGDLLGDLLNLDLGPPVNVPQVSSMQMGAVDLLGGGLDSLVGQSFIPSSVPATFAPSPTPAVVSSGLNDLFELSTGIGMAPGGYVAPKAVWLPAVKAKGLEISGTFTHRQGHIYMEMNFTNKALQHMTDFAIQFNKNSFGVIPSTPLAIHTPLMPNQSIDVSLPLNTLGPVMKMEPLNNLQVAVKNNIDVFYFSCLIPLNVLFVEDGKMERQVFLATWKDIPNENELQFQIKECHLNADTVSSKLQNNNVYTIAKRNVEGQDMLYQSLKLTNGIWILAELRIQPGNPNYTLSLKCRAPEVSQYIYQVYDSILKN
Sequence of ATP-binding cassette sub-family B member 6 (Homo sapiens) (Q9NP58 whole entry, looked up): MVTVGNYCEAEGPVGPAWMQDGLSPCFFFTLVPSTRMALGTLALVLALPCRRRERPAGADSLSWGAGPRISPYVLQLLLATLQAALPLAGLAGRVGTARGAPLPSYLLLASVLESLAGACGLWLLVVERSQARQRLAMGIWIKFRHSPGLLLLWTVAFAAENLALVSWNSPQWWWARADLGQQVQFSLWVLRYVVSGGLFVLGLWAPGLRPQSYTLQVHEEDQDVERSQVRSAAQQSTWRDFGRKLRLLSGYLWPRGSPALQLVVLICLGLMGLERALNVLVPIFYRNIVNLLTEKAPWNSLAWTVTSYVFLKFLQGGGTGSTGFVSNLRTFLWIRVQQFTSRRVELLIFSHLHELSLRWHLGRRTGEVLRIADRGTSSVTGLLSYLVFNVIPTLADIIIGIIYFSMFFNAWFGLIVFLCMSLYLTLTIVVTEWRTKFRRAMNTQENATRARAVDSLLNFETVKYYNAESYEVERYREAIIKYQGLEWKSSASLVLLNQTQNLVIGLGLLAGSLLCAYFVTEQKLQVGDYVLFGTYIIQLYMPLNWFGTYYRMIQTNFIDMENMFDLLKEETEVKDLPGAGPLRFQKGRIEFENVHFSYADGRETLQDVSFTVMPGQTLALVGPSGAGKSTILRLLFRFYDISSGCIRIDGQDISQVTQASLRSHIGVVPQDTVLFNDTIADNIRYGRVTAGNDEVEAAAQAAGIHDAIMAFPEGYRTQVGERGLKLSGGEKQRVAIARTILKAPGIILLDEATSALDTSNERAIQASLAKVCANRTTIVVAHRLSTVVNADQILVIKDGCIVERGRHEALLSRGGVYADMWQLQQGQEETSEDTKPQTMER

Cc1cccc(N(C)C(=S)Oc2ccc3ccccc3c2)c1
86.4%: double positive events [5]
inactive: percent of DMSO control GFP [1] 94.4% | GFP response vs DMSO [2] 114% | percent response of DMSO control [3] 95.2% | GFP response vs DMSO [4] 78.7% | inhibition [6] -8.09% | superoxide response (% of plate) [7] 87.4% | aptamer binding inhibition [8] 0% | response [9] 11.2% | inhibition [10] -3.34% | response [11] 4.82% | binding (% of control) [12] 106% | efflux inhibition (fraction of control) [13] -0.38 | inhibition [14] 8% | differentiation response [15] -1.64%

CC(=O)[C@@]1(O)CC[C@H]2[C@@H]3CCC4=CC(=O)CC[C@]4(C)[C@H]3CC[C@@]21C
inactive: percent of DMSO control GFP [1] 92.2% | GFP response vs DMSO [2] 130% | GFP response vs DMSO [4] 97.4% | GFP response vs DMSO [16] 104% | GFP response relative to DMSO [17] 95% | GFP response vs DMSO [18] 97.8% | GFP response, % of DMSO [19] 96.5% | GFP response, % of DMSO [20] 100% | vesicle binding response [5] 216% | inhibition [6] -13.9% | superoxide response (% of plate) [7] 104% | aptamer binding inhibition [8] -15% | response [9] -16.3% | inhibition [10] 42.9% | response [11] -8.27% | binding (% of control) [12] 217% | efflux inhibition (fraction of control) [13] 0.27 | inhibition [14] 2% | differentiation response [15] 40.1%
53.6%: double positive events [5]
94.1%: GFP response relative to DMSO [17, 23]
active: percent response of DMSO control [3] 139%
105%: GFP response vs DMSO [16, 22]
101%: GFP response, % of DMSO [20, 22]
97.2%: GFP response relative to DMSO [17, 24]
99.5%: GFP response vs DMSO [16, 21]
99.7%: GFP response, % of DMSO [20, 21]

O=c1n(CCCN2CCN(c3cccc(Cl)c3)CC2)nc2ccccn12
inactive: percent of DMSO control GFP [1] 91.5% | GFP response vs DMSO [2] 112% | percent response of DMSO control [3] 106% | GFP response vs DMSO [4] 75.9% | inhibition [6] 1.61% | superoxide response (% of plate) [7] 102% | aptamer binding inhibition [8] 2% | response [9] 2.3% | inhibition [10] -2.13% | response [11] 1.41% | binding (% of control) [12] 102% | efflux inhibition (fraction of control) [13] -0.2 | inhibition [14] 11% | differentiation response [15] 5.73%
69.6%: double positive events [5]

Nc1nc2c(ncn2COCCO)c(=O)[nH]1
97.9%: GFP response relative to DMSO [17, 23]
104%: GFP response, % of DMSO [20, 21]
63.1%: double positive events [5]
100%: GFP response vs DMSO [16, 22] | GFP response relative to DMSO [17, 24] | GFP response, % of DMSO [20, 22]
active: percent of DMSO control GFP [1] 78.1%
101%: GFP response vs DMSO [16, 21]
inactive: GFP response vs DMSO [2] 123% | percent response of DMSO control [3] 103% | GFP response vs DMSO [4] 74.8% | GFP response vs DMSO [16] 100% | GFP response relative to DMSO [17] 101% | GFP response vs DMSO [18] 99.5% | GFP response, % of DMSO [19] 102% | GFP response, % of DMSO [20] 101% | vesicle binding response [5] 154% | inhibition [6] 16.2% | superoxide response (% of plate) [7] 83.2% | aptamer binding inhibition [8] 6% | response [9] -6.98% | inhibition [10] -5.88% | response [11] 0.6% | binding (% of control) [12] 107% | efflux inhibition (fraction of control) [13] -0.09 | inhibition [14] 0% | differentiation response [15] -4.91%

Reference: PubChem BioAssay
